Test results published in PubChem BioAssay.
The source made the active and inactive calls.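 How the source made its calls, unless noted: active means calcium signal rise more than 3 SD above the low-dose agonist control mean, in both duplicate plates and the primary screen; inactive means the rest.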

Assay: nonspecific calcium rise without TRPC4 – cell-based, HEK293 mu-opioid receptor line, counter-screen for TRPC4 activator project, confirmation (AID 449723;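 active means hit in primary screen, with calcium signal over 5 SD above buffer well mean in both duplicates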;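 further: counter screen cells carry the mu-opioid receptor alone and lack TRPC4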)
Conditions: HEK293 mu-opioid cells, Fluo-4 calcium fluorescence, at 10 µM

Compound	outcome
O=C(NC1CCN(Cc2ccccc2)CC1)C12CC3CC(CC(C3)C1)C2	inactive
Cc1cccc(/C=N/NC(=O)c2cc(Br)ccc2O)n1	inactive
C1CCN(c2nc(N3CCCC3)nc(N3CCNCC3)n2)C1	inactive
CNc1nc(N2CCc3ccccc32)ncc1F	inactive
Cc1cccc(Cn2c(N3CCN(c4ccccc4)CC3)nc3c2c(=O)n(C)c(=O)n3C)c1	inactive
O=C(Nc1cccc(Cl)c1)N1CCN(C/C=C/c2ccccc2)CC1	inactive

Assay: nonspecific potentiation of DAMGO calcium response – cell-based, HEK293 mu-opioid receptor line, counter-screen for TRPC4 allosteric potentiator project, confirmation (AID 449724);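 further: HEK293 cells carrying mu-opioid receptor only with no TRPC4 channel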
Conditions: HEK293 mu-opioid receptor cells, Fluo-4 calcium flux, at 10 µM, compound added before EC20 DAMGO stimulus

Compound	outcome
COc1ccc(-n2nc(C(=O)NCC(=O)NCCCN3CC(C)CC(C)C3)c3ccccc3c2=O)cc1Cl (stereo unspecified)	inactive
Cc1cc(OCC(=O)N(C(C)C)C(C)C)cc(C)c1Br	inactive
CCCCCCn1c(N2CCN(c3ccccc3)CC2)nc2c1c(=O)n(C)c(=O)n2C	inactive
CCC(=O)NC(C)C(c1cccs1)N1CCN(c2ccccc2)CC1 (stereo unspecified)	inactive
Cc1ccc(-c2nnc(N3CCC(C)CC3)c3ccccc23)cc1C	inactive
Cc1cc(C(C)(C)C)c(O)c(C)c1CC1=NCCN1	inactive
Cc1sc2ncnc(NCC(c3ccccc3)N(C)C)c2c1C (stereo unspecified)	inactive
O=C(NCc1ccccc1)C1=C[C@H](c2ccc(Br)cc2)C[C@H](OCc2ccc(CO)cc2)O1	inactive
O=C(Nc1ccccc1)C1=C[C@H](C2CCCCC2)C[C@H](OCc2ccc(CO)cc2)O1	inactive
Cc1ccc(S(=O)(=O)N2CCC(N3CCN(C)CC3)CC2)cc1Cl	inactive
Cc1cc(OCC(=O)NC2CCCCC2)ccc1Cl	inactive
O=[N+]([O-])c1ccc(/C=N/Nc2nc(N3CCCCC3)nc(N3CCCCC3)n2)o1	inactive
Cc1cccc(/C=N/NC(=O)c2cccc(Cl)c2)n1	inactive
S=C(NCCc1ccccn1)NC1CCCCC1	inactive
Cc1cccc(Cc2c(C)nc3c(C(=O)NCc4ccco4)cnn3c2C)c1	inactive
Cc1ccc(Cn2c(=N)c(C(=O)NC3CCCC3)cc3c(=O)n4ccccc4nc32)cc1	inactive
COC(=O)[C@@]12CCCCN1[C@H](c1ccc(-c3cccc(Cl)c3)c(OC)c1)[C@H]1C(=O)N(C)C(=O)[C@H]12	inactive
CC1=C(C(=O)NCc2ccccc2)C(c2cc(Br)cc(Br)c2OC(C)C)NC(=O)N1 (stereo unspecified)	inactive
CC1Cc2ccccc2N1C(=O)CSc1nc2c(c(=O)n(C)c(=O)n2C)n1Cc1ccc(F)cc1 (stereo unspecified)	inactive
CCN1CCN(c2ccc(S(=O)(=O)N3CCOCC3)cc2NC(=O)c2ccccc2OC(F)F)CC1	inactive

Compound	outcome
O=C1C(Cl)=C(Nc2cccc(O)c2)C(=O)N1Cc1ccccc1	inactive
O=C(NCc1ccccc1)C1=C[C@H](c2ccc(C(F)(F)F)cc2)C[C@H](OCc2ccc(CO)cc2)O1	inactive
COc1ccc(C)c(NC(=O)NCCc2cnc[nH]2)c1	inactive
CN(C)CCNc1ccc(Cl)cc1[N+](=O)[O-]	inactive
CCn1c(O)c(N=NC(=O)c2cccc(S(=O)(=O)N3CCCCC3)c2)c2ccccc21	inactive
Cc1onc(-c2ccccc2)c1C(=O)NNC(=S)NC(=O)c1ccc2c(c1)OCO2	inactive
COc1ccc(Cl)cc1C(=O)NCCN(C)C	inactive
O=C1NCN(c2ccccc2)C12CCN(CCCC(c1ccc(F)cc1)c1ccc(F)cc1)CC2	inactive
Cc1ccc(/C=N/NC(=O)NC2CCCCC2)o1	inactive
O=C(Nc1cccc(Cl)c1)c1cnn2cccnc12	inactive
COc1c(C)cc(C(=O)C2CCCN(Cc3cccc4nccnc34)C2)cc1C (stereo unspecified)	inactive
O=C(c1cccc([N+](=O)[O-])c1)N1CCCC(C(=O)N2CCCCCC2)C1 (stereo unspecified)	inactive
CCOc1ccc(-n2c(SCC(=O)O)nc3sc4c(c3c2=O)CCCC4)cc1	inactive
Cc1cc(-c2ccc(C)c(S(=O)(=O)N3CCN(C(=O)c4ccco4)CC3)c2)on1	inactive
O=C(NC1CCN(Cc2ccccc2)CC1)C12CC3CC(CC(C3)C1)C2	inactive
Cc1cccc(/C=N/NC(=O)c2cc(Br)ccc2O)n1	inactive
C1CCN(c2nc(N3CCCC3)nc(N3CCNCC3)n2)C1	inactive
CNc1nc(N2CCc3ccccc32)ncc1F	inactive
Cc1cccc(Cn2c(N3CCN(c4ccccc4)CC3)nc3c2c(=O)n(C)c(=O)n3C)c1	inactive
O=C(Nc1cccc(Cl)c1)N1CCN(C/C=C/c2ccccc2)CC1	inactive
